Drawing on PubChem BioAssay, this text covers inhibition for 13 molecules.

This is one part of the list. Unmarked numbers belong to inactive results. Active and inactive are the calls of the source.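 The calls were made as follows: active = mean inhibition across three repeat runs above about 25% carried over from the earlier screen (limit read from the data); inactive = the rest.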

The subject of the assay is TLR4-MyD88 interaction (human), BLA complementation. Kind of assay: TLR4-MyD88 association inhibitors, retest, confirmation, cell-based, HeLa CL3-4, BLA complementation, FRET ratio (AID 941).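 Also: plate controls were DMSO only for no effect and clavulanic acid blocking BLA at full dose for full effect.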 To be noted: CCF4 FRET ratio, at 8.4 µM, hits give high values.
A word on the inhibition: it is the relative decrease from the control value, in per cent. Regarding `O=C(c1ccc(Cl)cc1)c1cnc(Nc2ccccc2)s1`, the inhibition was 9.98%.
Under `C[n+]1ccc(/C=C/c2c[nH]c3ccccc23)cc1` stands 26.1% (active); under `O=C(/C=C/c1ccc(N2CCOCC2)cc1)c1ccccc1`, 21.1%.
Then `O=C1c2cccc3c([N+](=O)[O-])ccc(c23)C(=O)N1CC1CCCO1` (stereo not drawn), with 82.5% (active); and `CCc1ccc2c(c1)C1(NN=C(c3ccccc3)S1)C(=O)N2` (stereo not drawn), with 13.3%.
In the case of `CCN(CC)c1ccc2oc(=O)c(C)nc2c1`, the inhibition is 4.42%.
Then `O=C(Nc1ccccc1Cl)/C(Cl)=C(\Cl)S(=O)c1ccccc1` (stereo not drawn), with 11.5%; and `COc1ccccc1N1N=C(c2cccs2)CC1c1ccccc1` (stereo not drawn), with 36% (active); and `Cc1nc(Cl)c2oc3ccccc3c2n1`, with 39% (active).
Under `O=C1NC(=O)C2C1C(c1ccc([N+](=O)[O-])cc1)=NN2Cc1ccccc1` (stereo not drawn) stands 25.8% (active); under `Cc1cccc(COc2ccccc2/C=N/Nc2ccc([N+](=O)[O-])cc2)c1`, 16.9%; under `COC(=O)Cc1cc(=O)n(-c2nc3ccccc3s2)[nH]1`, -4.76%.
Turning to `CCCCCCCCn1c2c(c(=N)c3c1CCC3)CCCC2`, the inhibition was 23.3%.
